# Data from PubChem BioAssay (EPA / NIEHS).
# Several values for one entry are separate records, joined by “and”; a condition that tells them apart may be missing. Equal values may be shown once. Results filed as inconclusive are left out. Activity calls are given as the source filed them. The calls were made as follows: active = hit-call score of the fitted dose curve at least 0.9, where 1 is the maximum; inconclusive = response in the unintended direction; inactive = score below 0.9.
# Legend:
# [1] = molecular target: human Leukotriene B4 Receptor 1 (LTB4-BLT1), LTB4R (gene 1241) (UniProt Q15722); assay: NVS_GPCR_hLTB4_BLT1: NovaScreen (NVS) G Protein-Coupled Receptor Assay for human Leukotriene B4 Receptor 1 (LTB4-BLT1) (AID 2283271)
# human Leukotriene B4 Receptor 1 (LTB4-BLT1), LTB4R (gene 1241), sequence (Q15722 whole entry, looked up): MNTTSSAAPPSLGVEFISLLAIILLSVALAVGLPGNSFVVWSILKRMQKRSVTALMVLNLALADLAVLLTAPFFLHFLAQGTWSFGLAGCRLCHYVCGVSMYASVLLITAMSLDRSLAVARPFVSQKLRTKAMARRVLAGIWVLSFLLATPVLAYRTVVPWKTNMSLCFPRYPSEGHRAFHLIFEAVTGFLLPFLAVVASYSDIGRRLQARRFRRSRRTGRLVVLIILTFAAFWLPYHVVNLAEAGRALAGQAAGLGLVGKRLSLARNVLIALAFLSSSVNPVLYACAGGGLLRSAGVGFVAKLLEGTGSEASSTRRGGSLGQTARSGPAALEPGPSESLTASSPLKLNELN
# Method in brief: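 Cell-free human neutrophil receptor preparation, 1 h exposure, radioligand binding read by filter scintillation counting. Single 25 uM duplicate screen, then concentration series topping at 50 uM; binding loss scored against DMSO baseline.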
# [2] = molecular target: human Neurotensin Receptor (NTS), NTSR1 (gene 4923) (UniProt P30989); assay: NVS_GPCR_hNTS: NovaScreen (NVS) G Protein-Coupled Receptor Assay for human Neurotensin Receptor (NTS) (AID 2283279)
# human Neurotensin Receptor (NTS), NTSR1 (gene 4923), sequence (P30989 whole entry, looked up): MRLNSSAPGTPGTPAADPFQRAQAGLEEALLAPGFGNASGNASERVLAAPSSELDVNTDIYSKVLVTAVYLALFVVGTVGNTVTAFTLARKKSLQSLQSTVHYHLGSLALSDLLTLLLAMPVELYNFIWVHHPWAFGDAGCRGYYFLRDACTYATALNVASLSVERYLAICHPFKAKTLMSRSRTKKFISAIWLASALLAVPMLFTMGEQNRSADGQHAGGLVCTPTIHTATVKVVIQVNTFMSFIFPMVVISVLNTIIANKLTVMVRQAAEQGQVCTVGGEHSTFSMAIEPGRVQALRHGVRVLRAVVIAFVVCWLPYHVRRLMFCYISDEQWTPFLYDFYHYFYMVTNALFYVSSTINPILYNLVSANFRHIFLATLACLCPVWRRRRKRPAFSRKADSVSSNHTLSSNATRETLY
# Method in brief: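 Compounds competed with a radiolabelled ligand for binding to CHO-derived human neurotensin receptor; bound signal counted after filtration, 1 h. Screened first at a single concentration of 25 uM in duplicate, then concentration series to 50 uM maximum for actives.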
# [3] = molecular target: Muscarinic acetylcholine receptor M3 (Homo sapiens) (UniProt P20309); assay: NVS_GPCR_hM3: NovaScreen (NVS) G Protein-Coupled Receptor Assay for human Muscarinic, M3 Receptor (AID 2283272)
# Muscarinic acetylcholine receptor M3 (Homo sapiens), sequence (P20309 whole entry, looked up): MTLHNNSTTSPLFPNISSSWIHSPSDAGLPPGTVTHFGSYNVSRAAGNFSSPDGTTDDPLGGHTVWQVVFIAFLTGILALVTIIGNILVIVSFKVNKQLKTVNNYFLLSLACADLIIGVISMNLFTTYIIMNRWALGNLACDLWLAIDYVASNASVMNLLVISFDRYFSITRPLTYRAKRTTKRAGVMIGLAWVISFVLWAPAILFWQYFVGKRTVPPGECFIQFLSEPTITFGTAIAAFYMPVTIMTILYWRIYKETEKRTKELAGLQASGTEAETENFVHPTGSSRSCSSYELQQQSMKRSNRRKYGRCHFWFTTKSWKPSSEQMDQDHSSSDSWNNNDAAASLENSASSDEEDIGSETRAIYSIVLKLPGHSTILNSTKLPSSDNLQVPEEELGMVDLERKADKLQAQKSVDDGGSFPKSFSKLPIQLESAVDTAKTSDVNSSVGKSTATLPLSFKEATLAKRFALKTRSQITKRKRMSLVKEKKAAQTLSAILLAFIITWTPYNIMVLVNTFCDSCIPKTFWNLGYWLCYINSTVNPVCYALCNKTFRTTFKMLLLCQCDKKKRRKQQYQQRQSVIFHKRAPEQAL
# Method in brief: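 Radioligand displacement binding on human M3 receptor in CHO-derived membranes, 1 h incubation, filter-based scintillation counting. Primary screen in duplicate at 25 uM; actives followed up in concentration series; loss of signal versus DMSO.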
# [4] = molecular target: human Muscarinic, M4 Receptor, CHRM4 (gene 1132) (UniProt P08173); assay: NVS_GPCR_hM4: NovaScreen (NVS) G Protein-Coupled Receptor Assay for human Muscarinic, M4 Receptor (AID 2283274)
# human Muscarinic, M4 Receptor, CHRM4 (gene 1132), sequence (P08173 whole entry, looked up): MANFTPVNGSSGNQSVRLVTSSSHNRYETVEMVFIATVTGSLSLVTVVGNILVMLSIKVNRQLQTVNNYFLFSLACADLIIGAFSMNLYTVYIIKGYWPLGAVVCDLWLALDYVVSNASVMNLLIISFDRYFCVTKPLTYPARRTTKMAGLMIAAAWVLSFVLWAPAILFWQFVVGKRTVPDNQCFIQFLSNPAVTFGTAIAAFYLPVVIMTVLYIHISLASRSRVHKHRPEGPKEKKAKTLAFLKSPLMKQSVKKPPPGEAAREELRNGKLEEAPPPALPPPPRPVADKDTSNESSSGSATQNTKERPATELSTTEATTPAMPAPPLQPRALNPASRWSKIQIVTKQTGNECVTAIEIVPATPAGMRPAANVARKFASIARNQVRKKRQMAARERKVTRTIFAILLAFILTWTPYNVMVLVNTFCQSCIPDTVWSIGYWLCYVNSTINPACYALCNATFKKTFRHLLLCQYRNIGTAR
# Method in brief: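 Filter-based scintillation counting of radioligand bound to CHO-expressed human M4 preparations after 1 h; loss of signal fitted versus DMSO. Initial duplicate testing at 25 uM, concentration-response follow-up for actives.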
# [5] = molecular target: D(1A) dopamine receptor (Homo sapiens) (UniProt P21728); assay: NVS_GPCR_hDRD1: NovaScreen (NVS) G Protein-Coupled Receptor Assay for human Dopamine Receptor D1 (DRD1) (AID 2283269)
# D(1A) dopamine receptor (Homo sapiens), sequence (P21728 whole entry, looked up): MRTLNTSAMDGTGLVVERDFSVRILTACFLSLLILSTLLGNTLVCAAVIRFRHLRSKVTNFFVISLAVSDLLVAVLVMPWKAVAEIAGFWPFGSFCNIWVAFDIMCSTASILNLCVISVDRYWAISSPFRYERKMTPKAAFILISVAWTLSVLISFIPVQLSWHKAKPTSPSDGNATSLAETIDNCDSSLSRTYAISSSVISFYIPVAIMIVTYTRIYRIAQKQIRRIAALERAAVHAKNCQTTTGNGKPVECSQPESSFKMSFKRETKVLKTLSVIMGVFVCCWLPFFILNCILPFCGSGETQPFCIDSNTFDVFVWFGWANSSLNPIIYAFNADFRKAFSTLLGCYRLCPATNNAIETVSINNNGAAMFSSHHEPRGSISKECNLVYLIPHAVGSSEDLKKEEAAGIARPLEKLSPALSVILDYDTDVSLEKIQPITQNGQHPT
# Method in brief: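 HEK293-derived receptor preparation; radioligand competitive displacement; 1 h; filtration + scintillation counting. DMSO = negative control/baseline. Primary: 25 uM, duplicate; secondary: concentration–response for actives.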
compound,measurement,setting,value
OC(c1ccc(Cl)cc1)(c1cncnc1)c1ccccc1Cl (stereo not given),outcome,[1],inactive
COC(=O)C(C)Oc1ccc(Oc2ccc(Cl)cc2Cl)cc1 (stereo not given),outcome,[2],inactive
CCCC1COC(Cn2cncn2)(c2ccc(Cl)cc2Cl)O1 (stereo not given),AC50,[3],4.96 µM (active)
same,outcome,[4],inactive
C=CCC1=C(C)C(OC(=O)C2C(C=C(C)C)C2(C)C)CC1=O (stereo not given),AC50,[5],41.6 µM (active) and 29.3 µM (active)
